Data reported in PubChem BioAssay AID651965 (National Center for Advancing Translational Sciences (NCATS), 2013).
The whole screen tested about 340,000 compounds, of which about 6,400 (1.9%) were called active. Not shown: some 4% with an inconclusive outcome. This excerpt belongs to a sample that is enriched for actives. A number with no mark means an inactive call. Calls come from the whole dose curve; as a rule, active = well fitted falling curve with a large enough effect; inconclusive = small, poorly fitted or top-dose-only effect; inactive = no such curve, though single readings can be large or run the other way.

Biological target: ATP-dependent Clp protease proteolytic subunit (Bacillus subtilis (strain 168)) (UniProt P80244)
Assay: qHTS Assay for Activators of ClpP; note: the source files actives as falling curves though it sought activators and does not explain the sign; nearly all actives have a fitted effect of over 65% in size
Settings: purified B. subtilis ClpP, FRET peptide cleavage, 20 min; series mostly up to 57.5 µM; activity change, negative = active: at the top concentration
In short: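 FRET quenching reversal measured ClpP activation: 10 microg/mL B. subtilis ClpP at pH 8 with the FRET-FV decapeptide, read at 430 nm after 320 nm excitation. The 20-min minus 0-min signal was scaled between DMSO/no-enzyme wells and ADEP (5.8 microM final).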
Potency is the fitted concentration of half-maximal effect.

| Structure (SMILES) | activity change, negative = active [%] | Potency |
| --- | --- | --- |
| CCCn1c(=N)c(C(=O)NCc2ccccc2)cc2c(=O)n3cccc(C)c3nc21 | 4.76 |  |
| Cc1nnc(SCC(=O)N2c3ccccc3C(C)(c3ccc(Cl)cc3)CC2(C)C)s1 (stereo unspecified) |  | 31.6 µM (active) |
| CCC(C)CN1C(=O)CSCC1(C)C(=O)NCc1ccccc1 (stereo unspecified) | -4.83 |  |
| CN1C(=O)c2ccc(NC(=O)C3CCCCC3)cc2C1=O |  | 31.6 µM (active) |
| COc1cccc(CNC(=O)c2cccnc2Sc2ccc(Cl)cc2)c1 | 0.0811 |  |
| CC(C)C1CCN(C(=O)C2CCC(=O)N(C3CCCCCC3)C2)CC1 (stereo unspecified) | 1.03 |  |
| N#Cc1ccc[n+](CC(=O)c2ccc(O)c(O)c2)c1 | -0.287 |  |
| Nc1nc2cc(Cl)ccc2n1N | 0.944 |  |
| COc1ccc2nc(/N=C(\N)NC(=O)Nc3ccccc3)nc(C)c2c1 |  | 14.1 µM (active) |
| O=C(NCC(F)(F)F)c1ccc(S(=O)(=O)NCCc2ccc3c(c2)OCCO3)cc1 | 1.64 |  |
| CCc1nc2ccc(C(=O)Nc3cc(-c4ccccc4)ccc3OC)cn2c1N(CC)CC(=O)N(C)C | 4.3 |  |
| CN(C)c1ccc(/C=C/C=C/c2ccnc3ccccc23)cc1 | 1.11 |  |
| CC(=O)c1ccc(Nc2nc(C(N)c3ccccc3Cl)cs2)cc1 (stereo unspecified) | -11.1 |  |
| CCC(C)N(c1ccc(/C=C/c2ccnc3ccccc23)cc1)C(C)CC (stereo unspecified) | -0.824 |  |
| Cc1nnc(SCC(=O)NCCOc2ccc(Cl)cc2)n1-c1ccccc1 | -4.45 |  |
| CC(C)c1cc(C(N)=O)c(NC(=O)c2cccc(COc3ccc(Br)cc3)c2)s1 |  | 25.1 µM (active) |
| CCCNC(=O)C1(C)CCCN(C(=O)c2cccc(OC(C)=O)c2C)C1 (stereo unspecified) | -0.0684 |  |
| CCCCC[C@@H]1C=C(C(=O)OCC)[C@H](c2ccccc2)N1S(=O)(=O)c1ccc(C)cc1 | -13.2 |  |
| O=C(NCc1cccnc1)c1cc(C2CCCN(C(=O)CCCc3ccccc3)C2)on1 (stereo unspecified) | 1.82 |  |
| C#CCNC(=O)C[C@@H]1C[C@@]2(C(=O)OCC)CCCC=C2N(Cc2ccco2)C1=O | 2 |  |
| Cc1ccc(-n2ncc(C(=O)NC3CC3)c2C2CCN(C(=O)OC(C)(C)C)CC2)c(C)c1 | 1.33 |  |
| CC(=O)c1c(C)[nH]c(C(=O)COc2ccc3c(C)cc(=O)oc3c2)c1C | -6.06 |  |
| CCCNC(=O)C1(C)CCN1C(=O)C1(c2ccccc2)CC1 (stereo unspecified) | 0.909 |  |
| CCOc1ccc2[nH]c(=O)c(C(c3nnnn3CCOC)N3CCOCC3)cc2c1 (stereo unspecified) |  | 15.8 µM (active) |
| Cc1ccc(CSc2nc3cccnc3n2Cc2ccc(C(=O)NC3CC3)cc2)cc1 | -21.3 |  |
| Cc1cccc2cc(C#N)c(N3CCCC3)nc12 |  | 28.2 µM (active) |

| Structure (SMILES) | activity change, negative = active [%] | Potency |
| --- | --- | --- |
| COc1cc(/C=C/C(=O)O)cc(S(=O)(=O)Nc2ccccc2SC)c1OC | -0.984 |  |
| COc1ccc([C@H]2CC(=O)C[C@@H](CCn3cc(CC4CCCC4)nn3)O2)cc1 | 0.945 |  |
| O=C(NCc1cccnc1)c1cc(C2CCCN(C(=O)C3CCCCC3)C2)on1 (stereo unspecified) | -0.544 |  |
| Cc1ccc(Cn2ccc(NC(=O)C3C4CCC(C4)C3C(=O)O)n2)cc1 (stereo unspecified) | -28.6 |  |
| Cc1ccc(F)c(S(=O)(=O)NC(=O)C2(C)CCN2C(=O)c2ccco2)c1 (stereo unspecified) | 2.02 |  |
| CCCCCCN1CCN(C2CN(Cc3cn(Cc4ccc(F)cc4)nn3)S(=O)(=O)C2)CC1 (stereo unspecified) | -3.87 |  |
| CCOC(=O)c1c(N)nn(C(=O)c2ccccc2)c1-c1ccccc1 | -1.6 |  |
| C/C(CC(=O)Nc1ccc(N(C)C)cc1)=N\NC(=O)c1ccccc1F | -2.45 |  |
| CCOC(=O)c1cc2cc3ccccc3cc2oc1=O | 1.97 |  |
| COc1cccc(NC(=S)N(Cc2ccc(C)cc2)Cc2ccccn2)c1 |  | 28.2 µM (active) |
| Cc1cc(=O)oc2cc(OC(C)C(=O)Nc3ccc(N4CCOCC4)cc3)ccc12 (stereo unspecified) | -12.2 |  |
| Cc1ccc(C2C=C(c3ccc(Cl)cc3)Nc3nc(NC(=O)CCC(=O)O)nn32)cc1 (stereo unspecified) |  | 6.31 µM (active) |
| CCCCN(C=O)c1c(CC)nc2c(OCc3ccccc3C(=O)OC)cccn12 | -0.714 |  |
| CC1CCN(C(=O)COC(=O)c2cc(=O)[nH]c3ccccc23)CC1 | -5.9 |  |
| CC(=O)C[C@@H]1OC[C@H](CO)N1S(=O)(=O)c1ccc(C)cc1 | 0.114 |  |
| COc1cccc(C(=O)OCc2cc(=O)oc3c(C)c(C)ccc23)c1OC | 2.05 |  |
| Cc1cc(=O)[nH]c(SCc2cc(Cl)ccc2OC(F)F)n1 | -0.513 |  |
| Cc1cccc(C(=O)Nc2ccc3c(c2)C(=O)N(CC(C)C)C3=O)c1 | 4.1 |  |
| COc1ccc(C(=O)N2CCC(C(=O)Nc3ccc(C)cc3)CC2)cc1 | 0.262 |  |
| N#Cc1ccc(C(C(=O)NCc2ccccc2)n2c(=O)c(-c3ccco3)nc3ccccc32)cc1 (stereo unspecified) | 3.44 |  |
| CCN(Cc1ccncc1)C(=S)Nc1ccccc1C | -1.5 |  |
| CCOC(=O)[C@]12CCCC=C1N(CCC1=CCCCC1)C(=O)[C@H](CC(=O)NCCCCc1ccccc1)C2 | 1.64 |  |
| CCOc1ccc(CCN2C(=O)C(=O)N([C@@H](Cc3ccc(O)cc3)CN3CCC[C@H]3CN3C(=O)C(=O)NC[C@@H]3CC(C)C)C[C@@H]2Cc2ccccc2)cc1 | -1.5 |  |
| O=C(Nc1ccccc1-c1nnn(CC(=O)N2CCN(c3ccccc3)CC2)n1)c1cccs1 | -19.7 |  |
| O=C(NCc1ccc2c(c1)OCO2)c1cc(F)c(F)cc1Cl | 0.908 |  |
| O=C(Nc1ccc2c(c1)OCCO2)C1CCCC1 | 2.15 |  |

| Structure (SMILES) | activity change, negative = active [%] | Potency |
| --- | --- | --- |
| CCCNC(=O)c1cc(C2CCCN(C(=O)c3ccc4c(c3)CCO4)C2)on1 (stereo unspecified) | 1.78 |  |
| COc1cc2c(cc1NC(=O)CN1CCN(S(=O)(=O)c3ccc(F)cc3)CC1)oc1ccccc12 |  | 11.2 µM (active) |
| Cc1cccc(NC(=S)Nc2ccc3cn[nH]c3c2)c1 |  | 22.4 µM (active) |
| COc1cc(NC(=O)c2cc(-c3ccc(F)cc3OC(C)C)n[nH]2)cc(OC)c1OC | -3.06 |  |
| Fc1ccc2cnc(-c3ccccc3)cc2c1 | -20 |  |
| Cc1ccccc1S(=O)(=O)NC(=O)C1(C)CCN1C(=O)C1(c2ccccc2)CCCC1 (stereo unspecified) | -0.858 |  |
| Cc1ccc2c(c1)c1ncn(CCC3=CCCCC3)c(=O)c1n2C | -29.4 |  |
| CCOP(=O)(OCC)C(Cc1ccccc1)N=C(c1ccccc1)c1ccccc1 (stereo unspecified) | 0.52 |  |
| Cc1ccc(S(=O)(=O)NNC(=O)Nc2cccc3ccccc23)cc1 |  | 14.1 µM (active) |
| Cc1c(C(=O)OCC(=O)N(CCC#N)c2ccccc2)oc2c1ccc1ccccc12 |  | 25.1 µM (active) |
| COc1ccc(N2CCN(C(c3cc4ccc(C)cc4[nH]c3=O)c3nnnn3C3CCCC3)CC2)cc1 (stereo unspecified) | -8.89 |  |
| O=[N+]([O-])c1ccc(/C=C/c2ccc3cccnc3c2)cc1 | -3.98 |  |
| CC1(Oc2ccc(Cl)cc2)CCN(Cc2csc3ccccc23)C1 (stereo unspecified) | -5.93 |  |
| CC(=O)c1ccc(S(=O)(=O)N2CCN(c3nc4c(C)c(C)ccc4cc3C#N)CC2)cc1 | -17 |  |
| N#Cc1c(N)n(CCOC(=O)c2ccc(Cl)cc2)c2nc3ccccc3nc12 |  | 28.2 µM (active) |
| Cc1[nH]c2ccccc2c1C(=O)CN1CCCC(C)C1 (stereo unspecified) | 0.916 |  |
| CCCCn1c(N)c(N(CCC(C)C)C(=O)c2ccc(COc3ccccc3)o2)c(=O)[nH]c1=O | -5.35 |  |
| CSc1ccc(CNC(=O)C2(C)CCCN2C)cc1 (stereo unspecified) | -1.05 |  |
| COC(=O)[C@]12CCCCC=C1N(CCC1=CCCCC1)C(=O)[C@H](CC(=O)N1CCSCC1)C2 | 3.9 |  |
| CCN(CC)S(=O)(=O)c1ccc(NC(=O)CN(c2cccc(F)c2)S(C)(=O)=O)cc1 | -3.47 |  |
| Cc1nn(-c2ccccc2)c2c1C(c1ccc(F)cc1)C(C#N)=C(N)O2 (stereo unspecified) | -14.9 |  |
| CC(C)N1C(=O)c2ccccc2NC(=O)C1C(=O)NCc1cccs1 (stereo unspecified) | -9.21 |  |
| CC(=O)Nc1cccc(Nc2ccc(C#N)cc2)c1 | -22.8 |  |
| Nc1nc(CSc2nnnn2-c2ccccc2)nc(Nc2ccccc2)n1 | -2.32 |  |
| OC(c1ccc(Cl)cc1)c1ncc(-c2ccc(Cl)cc2)[nH]1 (stereo unspecified) | -0.996 |  |
| CCCCN(C(=O)c1ccc(C)o1)c1c(N)n(CCCC)c(=O)[nH]c1=O | 0.476 |  |

| Structure (SMILES) | activity change, negative = active [%] | Potency |
| --- | --- | --- |
| Cc1ccc(O)c(CCc2ccccc2)n1 |  | 28.2 µM (active) |
| Clc1cccc[n+]1CCCC[n+]1ccccc1Cl | -3.17 |  |
| Cc1ccc(NC(=S)NC(=O)/C=C/c2ccc(Cl)cc2)cc1 | -2.53 |  |
| O=C(OCc1cn([C@H]2C[C@H](c3ccccc3)N(C(=O)c3cccs3)C[C@@H]2O)nn1)c1ccccc1 | 0.361 |  |
| COc1ccccc1-c1cc(NC(C)=O)c2ncc(-c3ccc(F)cc3)n2c1 | 4.69 |  |
| CCOc1ccc2[nH]c(=S)sc2c1 | 0.413 |  |
| CSCCC(C(=O)NC(C)(C)C)n1c(-c2ccccc2)nc2ccccc21 (stereo unspecified) | -7.98 |  |
| Fc1ccc(Nc2nc(SCc3ccccc3Cl)nc3ccccc23)cc1 |  | 31.6 µM (active) |
| O=C(OCc1ccccc1)N1CCC2CC1c1ccc(-c3ccc4c(c3)OCO4)cc12 (stereo unspecified) | -29.7 |  |
| CN1C[C@@H](CO)O[C@@H](n2cnc3c(N4CCN(CCO)CC4)ncnc32)C1 | -1.83 |  |
| CC(C)Oc1ccc(CN2CCC2(C)C(=O)NCc2ccc(C(F)(F)F)cc2)cc1 (stereo unspecified) | 3.39 |  |
| O=C(CCN1C(=O)c2ccccc2C1=O)NCCN1CCOCC1 | -4.16 |  |
| CCCOc1ccc(F)cc1-c1cc(C(=O)Nc2ccc(F)c(Cl)c2)[nH]n1 | -24.4 |  |
| CN1C(=O)c2ccc(NC(=O)c3c(F)c(F)c(F)c(F)c3F)cc2C1=O |  | 31.6 µM (active) |
| Cc1cccc(CSc2nc3ccncc3n2Cc2ccc(C(=O)O)cc2)c1 | -15.8 |  |
| Cc1cc(C(F)(F)F)nn1-c1nc(-c2ccco2)cc(C(F)(F)F)n1 |  | 35.5 µM (active) |
| Brc1cccc[n+]1Cc1cccc(C[n+]2ccccc2Br)c1 | -6.97 |  |
| CC1=C(C(=O)N(C(C)C)C(C)C)CC(CC(=O)NCCCCc2ccccc2)C(=O)N1CCC1=CCCCC1 (stereo unspecified) | -0.51 |  |
| CCCC(=O)N1CCC1(C)C(=O)Nc1ccc(-n2cncn2)cc1 (stereo unspecified) | -3.69 |  |
| COc1ccc(C(O)C(O)(C(=O)OC(C)C)c2ccc(C)cc2)cc1 (stereo unspecified) | -0.377 |  |
| O=C1[C@H]2[C@@H](c3ccc(C(F)(F)F)cc3)N[C@]3(CCCN(Cc4ccc(Cl)cc4)C3=O)[C@H]2C(=O)N1Cc1ccccc1 | 1.88 |  |
| CN(Cc1ccccc1)C(=O)CCC1CCN(C(=O)c2ccco2)CC1 | 1.04 |  |
| COc1ccc2oc(=O)c(C(=O)N3CCCc4ccccc43)cc2c1 | -1.32 |  |
